{"source": "PubChem BioAssay AID651958", "about": "(The Scripps Research Institute Molecular Screening Center, 2012)", "note": "Screen size: about 370,000 compounds; about 2,000 (0.54%) were called active. Rule as the data show it: active = inhibition above about 30%; inactive = the rest. This excerpt belongs to a sample that is enriched for actives."}
{"test_system": "Crimean-Congo hemorrhagic fever virus L polyprotein viral ovarian tumor (vOTU) protease domain", "experiment": "CCHFV vOTU protease inhibitors, primary screen, biochemical, Pep-AMC substrate, fluorescence (AID 651958); also: 0% = vehicle wells with enzyme and 100% = no enzyme wells", "conditions": "at 11.5 µM, hits give high values"}
{"smiles": "Cc1ccc(NC(=O)COC(=O)C2C3CC4OC(=O)C2C4C3)cc1Cl", "note": "(stereo unspecified)", "inhibition": "6.39% (inactive)"}
{"smiles": "CCOC(=O)N(C)c1c(CC)nc2c(OCc3ccccc3C(=O)OC)cccn12", "inhibition": "15.9% (inactive)"}
{"smiles": "Cc1ccc(OC(=O)c2c(C)nn(-c3ccccc3)c2C)cc1", "inhibition": "-6.31% (inactive)"}
{"smiles": "N#Cc1cccc(C(=O)NCC2CCN(C(=O)C(=O)c3cc4ccccc4o3)CC2)c1", "inhibition": "5.69% (inactive)"}
{"smiles": "CC1CCCN(c2ccc(C(=O)NCCc3ccccc3)cn2)C1", "note": "(stereo unspecified)", "inhibition": "-7.43% (inactive)"}
{"smiles": "O=[N+]([O-])c1ccc(NS(=O)(=O)c2ccccc2)c(Cl)c1", "inhibition": "12.9% (inactive)"}
{"smiles": "O=C1C=C(NS(=O)(=O)c2ccccc2)C(=O)c2ccccc21", "inhibition": "41.9% (active)"}
{"smiles": "CNc1ccc(SC#N)cc1", "inhibition": "7.09% (inactive)"}
{"smiles": "CSCCC(NS(=O)(=O)c1ccc2c(c1)oc(=O)n2C)C(=O)NC1CCCc2ccccc21", "note": "(stereo unspecified)", "inhibition": "7.61% (inactive)"}
{"smiles": "Cc1cc(OCCN2CCCC2)cc(C(C)C)c1", "inhibition": "-8.52% (inactive)"}
{"smiles": "CC(C)c1c(CN(C)C(C)Cc2ccccc2)n(C)n(-c2ccccc2)c1=O", "note": "(stereo unspecified)", "inhibition": "3.82% (inactive)"}
{"smiles": "Cc1ccc(S(=O)(=O)N2CCN(C(=O)Cn3c(=O)cnc4ccccc43)CC2)c(C)c1", "inhibition": "14.9% (inactive)"}
{"smiles": "Cc1ccc(CSc2nc(-c3ccccc3)c(C#N)c(=O)[nH]2)cc1", "inhibition": "39.9% (active)"}
{"smiles": "COC(=O)C[C@H]1C[C@@H]2c3cc(NC(=O)Nc4ccccc4)ccc3O[C@@H]2[C@@H](CO)O1", "inhibition": "-2.2% (inactive)"}
{"smiles": "NCCN1CCN2C(=O)CN(C(=O)c3ccccc3)CC12", "note": "(stereo unspecified)", "inhibition": "12.1% (inactive)"}
{"smiles": "COc1cc(CCC(=O)OCC(=O)Nc2cccc(S(N)(=O)=O)c2)cc(OC)c1OC", "inhibition": "-0.39% (inactive)"}
{"smiles": "C#CCO[C@@H]1C[C@H](n2cnc3c(=O)[nH]c(NC(=O)C(C)C)nc32)O[C@@H]1CO", "inhibition": "-9.39% (inactive)"}
{"smiles": "COc1ccccc1N(CC(=O)Nc1ccc(C)cc1Cl)S(=O)(=O)c1cccs1", "inhibition": "1.37% (inactive)"}
{"smiles": "CCCCC[C@@H]1C=C(C(=O)O)[C@H](c2ccc(C#N)cc2)N1S(=O)(=O)c1ccc(C)cc1", "inhibition": "16.8% (inactive)"}
{"smiles": "Cc1ccccc1CSc1nnc(-c2ccccc2)c(=O)[nH]1", "inhibition": "-2.29% (inactive)"}
{"smiles": "COc1ccc(NC(=O)CNC(=O)Cn2ccc3ccccc3c2=O)c(OC)c1", "inhibition": "-6.81% (inactive)"}
{"smiles": "Cc1oc2c(F)c(F)c(F)c(F)c2c1S(=O)(=O)Nc1cccc(C(F)(F)F)c1", "inhibition": "43.8% (active)"}
{"smiles": "O=C(Nc1cc(S(=O)(=O)Nc2ccc(Cl)cc2)ccc1O)c1ccc(F)cc1F", "inhibition": "1.4% (inactive)"}
{"smiles": "O=S(=O)(Cc1noc(-c2ccc(OC(F)(F)F)cc2)n1)c1ccc(F)cc1", "inhibition": "2.35% (inactive)"}
{"smiles": "Cc1ccc(Sc2cc(N3CCOCC3)nc(-c3ccccc3)n2)cc1", "inhibition": "13.3% (inactive)"}
{"smiles": "Cc1ccc(C)c(NC(=O)c2cc(-c3cc(C)cc(C)c3O)n[nH]2)c1", "inhibition": "-1.49% (inactive)"}
{"smiles": "Oc1c(CN2CCN(c3ccc(F)cc3)CC2)cc(Cl)c2cccnc12", "inhibition": "31.6% (active)"}
{"smiles": "CCOC(=O)C1=C(C)c2ccccc2OC1C(=O)OCC", "note": "(stereo unspecified)", "inhibition": "16.2% (inactive)"}
{"smiles": "CCOC1=C2CN(S(=O)(=O)c3ccc(C)cc3)[C@H](c3cccs3)C[C@H]2[C@H]2C(=O)N(c3ccccc3)C(=O)[C@H]2C1", "inhibition": "-5.03% (inactive)"}
{"smiles": "COc1ccccc1N=Nc1c(O)[nH]c(=S)[nH]c1=O", "inhibition": "38.1% (active)"}
{"smiles": "COCc1[nH][nH]c(=O)c1C=Nc1ccc(F)cc1F", "inhibition": "4.69% (inactive)"}
{"smiles": "COc1ccccc1C1C(C#N)=C(N)Oc2c1c(-c1ccccc1)nn2-c1ccccc1", "note": "(stereo unspecified)", "inhibition": "31% (active)"}
{"smiles": "CSCCC(NC(=O)COc1ccccc1)C(=O)N1CCN(c2cccc(C(F)(F)F)c2)CC1", "note": "(stereo unspecified)", "inhibition": "13.9% (inactive)"}
{"smiles": "CCn1nc(C)c(CN2CCN(Cc3ccc(OC)c(C)c3C)C(CCO)C2)c1C", "note": "(stereo unspecified)", "inhibition": "-10.4% (inactive)"}
{"smiles": "CC(C)CN1CCC1(C)C(=O)Nc1ccc(OC(F)F)cc1", "note": "(stereo unspecified)", "inhibition": "15.4% (inactive)"}
{"smiles": "O=C(Oc1ccccc1C(=S)N1CCCCC1)c1cc([N+](=O)[O-])cc([N+](=O)[O-])c1", "inhibition": "-1.38% (inactive)"}
{"smiles": "Cc1ccc(OCc2nnc(SC/C=C/c3ccccc3)n2Cc2ccco2)cc1", "inhibition": "31.9% (active)"}
{"smiles": "O=C(OCC(=O)c1cccs1)c1ccc([N+](=O)[O-])o1", "inhibition": "31.4% (active)"}
{"smiles": "CCCCNC(=O)C[C@@H]1C[C@@]2(C(=O)OC)CC(C)(C)CC=C2N(Cc2ccco2)C1=O", "inhibition": "4.7% (inactive)"}
{"smiles": "CCCS(=O)(=O)NC(=O)C1(C)CCN(C(=O)c2sccc2C)C1", "note": "(stereo unspecified)", "inhibition": "47.1% (active)"}
{"smiles": "COc1ccccc1CCNS(=O)(=O)c1cc2c3c(c1)C(C)C(=O)N3CCC2", "note": "(stereo unspecified)", "inhibition": "14% (inactive)"}
{"smiles": "CCOC(=O)c1c(C)[nH]c2c1-c1ccccc1C(=O)C2=O", "inhibition": "108% (active)"}
{"smiles": "COC(=O)c1ccc(CN2C(=O)[C@]3(OCCC=C[C@H]3C)c3c(Br)cccc32)cc1", "inhibition": "10.2% (inactive)"}
{"smiles": "Cc1nc2c(C(=O)NCc3cccs3)cnn2c(C)c1Cc1ccc(F)cc1", "inhibition": "4.83% (inactive)"}
{"smiles": "S=C(NCCc1ccccc1)N1CCn2cccc2C1c1ccncc1", "note": "(stereo unspecified)", "inhibition": "20.5% (inactive)"}
{"smiles": "COCCn1c(SCc2nc3cc(OC)c(OC)cc3c(=O)[nH]2)nnc1-c1ccncc1", "inhibition": "-3.09% (inactive)"}
{"smiles": "O=S(=O)(Nc1ccc2[nH]ncc2c1)c1ccccc1Cl", "inhibition": "-2.37% (inactive)"}
{"smiles": "O=C(NC1CCCCC1)N1CCc2[nH]c3ccccc3c2C1", "inhibition": "58.5% (active)"}
{"smiles": "O=C(Nc1cccc(S(=O)(=O)N2CCCCC2)c1)c1ccc2c(c1)OCO2", "inhibition": "30.3% (active)"}
{"smiles": "COCCNC(=O)c1onc(CSc2cccc(C)c2)c1C(=O)O", "inhibition": "-0.14% (inactive)"}
{"smiles": "COc1ccc2c(c1)C(C)=CC(C)(C)N2C(=O)CNCc1ccc2c(c1)OCO2", "inhibition": "-2.62% (inactive)"}
{"smiles": "COc1ccc(N2CCN(C3CCCCC3NS(=O)(=O)c3ccccc3)CC2)cc1", "note": "(stereo unspecified)", "inhibition": "19.5% (inactive)"}
{"smiles": "CCCCCCCCNS(=O)(=O)/C=C/c1cc(C)ccc1CNC(=O)OC(C)(C)C", "inhibition": "29.5% (inactive)"}
{"smiles": "CCCC(=O)NC(=S)Nc1ccc(CN2CCOCC2)cc1", "inhibition": "9.86% (inactive)"}
{"smiles": "CCCCC[C@@H]1C=C(C(=O)OCC)[C@H](c2ccccc2)N1S(=O)(=O)c1ccc(C)cc1", "inhibition": "11% (inactive)"}
{"smiles": "COc1ccc(NC(=O)NN2CCN(C)CC2)c(OC)c1", "inhibition": "4.34% (inactive)"}
{"smiles": "O=C(CCS(=O)(=O)c1ccccc1)Nc1ccc(Cl)c(Cl)c1", "inhibition": "13.1% (inactive)"}
{"smiles": "Cc1ccc(S(=O)(=O)NC2CCCCCC2)cc1C(N)=O", "inhibition": "-2.9% (inactive)"}
{"smiles": "O=C1NC[C@@H](CCCCN2CCN(CCc3ccc(O)cc3)C(=O)C2=O)N(CC2CCCCC2)C1=O", "inhibition": "-7.64% (inactive)"}
{"smiles": "CCC(C)(C(=O)NC1CCCC1)N(C(=O)CNC(C)=O)c1ccc(C)cc1", "note": "(stereo unspecified)", "inhibition": "7.89% (inactive)"}
{"smiles": "Clc1ccc(CSc2nnc([C@@H]3CCCN3)o2)cc1", "inhibition": "2.88% (inactive)"}
{"smiles": "O=C1C2C3C=CC(C4CC34)C2C(=O)N1/N=C/c1ccc(-c2ccccc2[N+](=O)[O-])o1", "note": "(stereo unspecified)", "inhibition": "13.7% (inactive)"}
{"smiles": "Cc1ccc(NC(=O)CN(C)Cc2ccc(F)cc2)c([N+](=O)[O-])c1", "inhibition": "-3.76% (inactive)"}
{"smiles": "OCC(CO)(CO)NCc1ccc(-c2ccccc2)cc1", "inhibition": "-4.11% (inactive)"}
{"smiles": "COc1ccc(NC(=O)C[C@H]2C(=O)N(CCc3ccccc3)C[C@@H]2C)cc1", "inhibition": "29.5% (active)"}
{"smiles": "CC(C)CC1(C)NC(=O)N(CC(=O)Nc2ccc3c(c2)OCCO3)C1=O", "note": "(stereo unspecified)", "inhibition": "-6.35% (inactive)"}
{"smiles": "Cc1ccc(NC(=S)NCCN2CCOCC2)cc1", "inhibition": "36.5% (active)"}
{"smiles": "Cn1c(CN2CCOCC2)nc2cc(NC(=O)c3ccc(Cl)cc3)ccc21", "inhibition": "-1.05% (inactive)"}
{"smiles": "N[C@@H](Cc1ccccc1)C(=O)N1CCOCC1", "inhibition": "-2.24% (inactive)"}
{"smiles": "CC(=O)Nc1ccc(NC(=O)CSc2nnnn2-c2ccccc2F)cc1", "inhibition": "2.7% (inactive)"}
{"smiles": "CCn1c(O)c(N=NC2=NC(=O)CS2)c2cc(C)ccc21", "inhibition": "10.8% (inactive)"}
{"smiles": "COC(=O)Cc1ccc(OC2(C)CCN(Cc3ccc4c(c3)OCCO4)C2)cc1", "note": "(stereo unspecified)", "inhibition": "0.88% (inactive)"}
{"smiles": "N#C/C(=C\\c1ccccc1)c1n[nH]c(Cn2cncn2)n1", "inhibition": "4.11% (inactive)"}
{"smiles": "COc1ccc(Br)cc1S(=O)(=O)N1CCN=C1C", "inhibition": "-6.47% (inactive)"}
{"smiles": "Cc1coc2c(O)cc3c(c12)OC1(N2CCCCC2)C(=O)NCCCC31", "note": "(stereo unspecified)", "inhibition": "51.9% (active)"}
{"smiles": "Cc1ccccc1-n1c(SCC(=O)Nc2cccc3ccccc23)nc(O)cc1=O", "inhibition": "32.7% (active)"}
{"smiles": "Cc1nnc(SC(C)C(=O)Nc2ccc(S(=O)(=O)NC3CCCCC3)cc2)s1", "note": "(stereo unspecified)", "inhibition": "31.6% (active)"}
{"smiles": "CCN(CC)c1ccc(NC(=O)CN2C(=O)NC3(CCc4ccccc43)C2=O)cc1", "note": "(stereo unspecified)", "inhibition": "-2.95% (inactive)"}
{"smiles": "CC(C)(C)NC(=O)CN(C(=O)c1csnn1)c1ccccc1-c1ccccc1", "inhibition": "-7.68% (inactive)"}
{"smiles": "COCCNC(=O)C1C(=O)Nc2ccccc2C(=O)N1c1ccc2c(c1)OCCO2", "note": "(stereo unspecified)", "inhibition": "26.3% (inactive)"}
{"smiles": "COC(=O)C1=CN(c2c(C)cc(C)cc2C)C(N)=C(C#N)C1c1cccc(F)c1", "note": "(stereo unspecified)", "inhibition": "4.61% (inactive)"}
